These results are taken from PubChem BioAssay.

Active and inactive are the calls of the source. Unless noted, the rule behind the calls is not given here.

Test [1] in a line: HepG2 liver cancer cell viability effects, profiling panel, resazurin fluorescence, 24 h, PK04 Diversity Set (AID 1172). Note: test concentration not given here. As to conditions: higher = more signal. A general note: Alamar Blue is a resazurin reagent that responds to reducing activity.
The nature of test [2]: basal S. cerevisiae growth modulation, no modifier, primary screen, OD600, strain BY4716, 24 h, basal condition (AID 1173). The following applies: OD600, 24 h, higher = more signal, called active from +8 up or from −8 down.
A short description of test [3]: MM1S myeloma cell viability, profiling panel, resazurin fluorescence, basal, 24 h, PK04 Diversity Set (AID 1174).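 Note: MM1S multiple myeloma cell line; test concentration not given here.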 As to conditions: higher = more signal, called active from +8 up or from −8 down.
Test [4] deals with Dihydroorotate dehydrogenase (quinone), mitochondrial (Plasmodium falciparum (isolate 3D7)) (UniProt Q08210). Nature of the test: PfDHODH enzyme inhibitors, primary screen, biochemical, C-terminal His tag, absorbance 600 nm (AID 1175).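 Note: recombinant parasite enzyme with a five histidine tag at its C terminus; test concentration not given here.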 The following applies: DCIP absorbance 600 nm, higher = more signal, called active from +8 up or from −8 down.
Test [5] in a line: P. aeruginosa biofilm formation inhibitors, primary screen, strain PAO1, LB-PBS medium, absorbance 600 nm (AID 1176). Note: test concentration not given here. As to conditions: P. aeruginosa PAO1 growth/biofilm, A600, 12 h; higher = more signal.
Test [6] in a line: S. cerevisiae RM11-1a growth modifiers, primary screen, strain RM11-1a, OD600, basal, 24 h (AID 1177).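 Note: cultures grown under basal conditions with no added stressor; test concentration not given here.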 The following applies: OD600, 24 h, higher = more signal, called active from +8 up or from −8 down.
A short description of test [7]: E. coli acrAB mutant growth effects, primary screen, E. coli filamentation inducers, strain DRC39, OD650, 24 h (AID 1178).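 Note: growth measured as culture turbidity by optical density at 650 nm; test concentration not given here.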 As to conditions: higher = more signal, called active from +8 up or from −8 down.
Test [8] can be described thus: E. coli acrAB mutant growth effects, primary screen, E. coli filamentation inducers, strain DRC39, OD650, 48 h (AID 1179).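 Note: screen aims at cell division blockers that make cells filament.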 As to conditions: E. coli DRC39 delta-acrAB growth, higher = more signal, called active from +8 up or from −8 down.
Test [9] is described as follows: RPMI8226 myeloma cell viability, profiling panel, resazurin fluorescence, basal, 24 h, PK04 Diversity Set (AID 1180).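 Note: RPMI8826 multiple myeloma cell line at 5000 cells per well; test concentration not given here.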 As to conditions: higher = more signal.
Test [10] addresses E3 ubiquitin-protein ligase XIAP (Homo sapiens) (UniProt P98170). Nature of the test: XIAP binders, primary screen, biophysical, small-molecule microarray, fluorescence 635 nm (AID 1181).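 Note: score merges 667 nm emission and signal to noise over triplicate slides.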 As to conditions: small-molecule microarray binding, higher = more signal.

Sequence of Dihydroorotate dehydrogenase (quinone), mitochondrial (Plasmodium falciparum (isolate 3D7)) (Q08210 whole entry, looked up): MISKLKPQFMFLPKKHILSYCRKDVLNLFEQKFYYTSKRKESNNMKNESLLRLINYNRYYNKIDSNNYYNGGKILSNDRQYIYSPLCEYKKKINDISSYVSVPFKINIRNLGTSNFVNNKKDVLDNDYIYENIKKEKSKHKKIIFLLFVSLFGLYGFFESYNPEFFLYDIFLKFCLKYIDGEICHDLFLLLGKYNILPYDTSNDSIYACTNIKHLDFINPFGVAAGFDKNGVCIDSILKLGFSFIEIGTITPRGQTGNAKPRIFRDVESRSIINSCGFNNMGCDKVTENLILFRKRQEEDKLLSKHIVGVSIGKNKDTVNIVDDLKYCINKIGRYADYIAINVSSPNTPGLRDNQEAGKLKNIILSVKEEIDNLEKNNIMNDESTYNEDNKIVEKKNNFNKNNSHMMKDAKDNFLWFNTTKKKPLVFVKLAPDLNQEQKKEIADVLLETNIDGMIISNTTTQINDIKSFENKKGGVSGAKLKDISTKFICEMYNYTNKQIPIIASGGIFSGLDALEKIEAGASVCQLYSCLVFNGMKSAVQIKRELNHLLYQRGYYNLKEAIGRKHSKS
Sequence of E3 ubiquitin-protein ligase XIAP (Homo sapiens) (P98170 whole entry, looked up): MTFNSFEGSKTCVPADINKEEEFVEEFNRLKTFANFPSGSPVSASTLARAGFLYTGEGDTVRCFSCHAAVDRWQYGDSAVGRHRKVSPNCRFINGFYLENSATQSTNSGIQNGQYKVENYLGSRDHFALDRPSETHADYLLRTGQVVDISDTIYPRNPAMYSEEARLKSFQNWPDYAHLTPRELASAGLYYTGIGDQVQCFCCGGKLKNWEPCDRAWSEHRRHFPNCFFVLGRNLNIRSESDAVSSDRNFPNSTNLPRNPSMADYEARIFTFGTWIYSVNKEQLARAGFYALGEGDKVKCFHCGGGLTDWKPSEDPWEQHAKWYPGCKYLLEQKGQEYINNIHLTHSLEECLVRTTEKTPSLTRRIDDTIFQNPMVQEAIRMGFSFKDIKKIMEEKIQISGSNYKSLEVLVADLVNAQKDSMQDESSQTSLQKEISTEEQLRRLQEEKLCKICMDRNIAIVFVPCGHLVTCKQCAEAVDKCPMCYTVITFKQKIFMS

`C#CCN(Cc1ccccc1Br)C(/C=C/c1ccccc1)CO` (stereo not given): the z-score is -0.54 in test [1]; -6.66 (inactive) in [2]; 0.862 (inactive) in test [3]; -0.365 (inactive) in [5]; -1.26 (inactive) in test [6]; 1.1 (inactive) in [7]. In addition, the z-score was -0.494 (inactive) in [8] and -0.166 in [9]. The composite z-score in [4] is 0.34 (inactive); in test [10], 0.147.
Regarding `C=CC[C@]1(C(=O)NCCCOC)N=C(c2ccc(OCCCO)cc2)O[C@H]1c1ccccc1N=[N+]=[N-]`, the z-score in test [1] was 0.632; in [2], 0.215 (inactive); in [3], -0.894 (inactive); in test [5], 1.79 (inactive); in test [6], 0.571 (inactive); in test [7] it was 0.961 (inactive). Besides, the z-score in test [8] was -0.615 (inactive); in [9] it was -1.04. Moreover, the composite z-score in [4] is 1.1 (inactive); in test [10], 0.262.
`CC(C)OC(=O)C=C1C[C@@H](c2ccccc2C(F)(F)F)O[C@@H](c2ccccc2C(F)(F)F)O1`: the z-score was -0.111 in test [1]; 0.0349 (inactive) in test [2]; 0.493 (inactive) in [3]; -0.212 (inactive) in test [5]; 0.123 (inactive) in [6]; -1.23 (inactive) in [7]. Besides, the z-score in test [8] was 0.217 (inactive); in test [9] it was -0.818. Besides, the results for the composite z-score in test [4] and in [10] were -1.12 (inactive) and 0.193, respectively.
In the case of `CCCCCN1CC=CC23O[C@@H]4/C=C\CCCOC(=O)C4[C@H]2C(=O)N(CCCO)[C@@H]3C1=O` (stereo not given in full), the z-score in test [1] is 1.15; in [2], -1.26 (inactive); in test [3] it was 1.21 (inactive); in [5] it was 0.661 (inactive); in [6] it was -1.32 (inactive); in test [7] it was 0.581 (inactive). Also, the results for the z-score in test [8] and in [9] were 0.025 (inactive) and 1.72, respectively. Moreover, the composite z-score was -1.37 (inactive) in [4] and 0.239 in test [10].
For the compound `CC1(C)[C@@H]2CC(C(O)C3C=CC4C(=O)N(c5ccccc5)C(=O)C4N3Nc3ccccc3)=C[C@H]1C2` (stereo not given in full), the z-score in test [1] is 0.0594; in [2], -3.01 (inactive); in test [3], -0.852 (inactive); in test [5], 0.711 (inactive); in [6], -0.0064 (inactive); in test [7] it was -0.441 (inactive). Further, the z-score was -0.328 (inactive) in test [8] and -1.08 in [9]. The composite z-score in [4] was 0.232 (inactive); in test [10], 0.169.
`COC(=O)C(CC#Cc1ccc2c(c1)[C@]1(C(=O)N2)[C@H](C(=O)O)[C@H]2C(=O)O[C@H](c3ccccc3)[C@H](c3ccccc3)N2[C@@H]1c1ccc(O)cc1)C(=O)OC`: the z-score is 0.0521 in test [1]; 0.183 (inactive) in test [2]; 0.395 (inactive) in test [3]; 1.03 (inactive) in [5]; 0.62 (inactive) in test [6]; 0.569 (inactive) in test [7]. The results for the z-score in [8] and in test [9] were -0.0012 (inactive) and -0.0124, respectively. Also, the figures for the composite z-score in [4] and in test [10] were -5.46 (inactive) and -0.165, respectively.
Take `C=C/C=C/[C@H]1C(=C)CN([C@@H](Cc2ccccc2)C(=O)OC)[C@@H]1[C@H](O)Cc1ccccc1`: the z-score was 0.28 in test [1]; -1.91 (inactive) in test [2]; 0.883 (inactive) in test [3]; 0.531 (inactive) in test [5]; -0.609 (inactive) in [6]; 0.701 (inactive) in test [7]. Further, the z-score in test [8] is 0.595 (inactive); in [9], 0.73. Moreover, the composite z-score in test [4] was -1.09 (inactive); in test [10] it was 0.643.
Consider `O=C1O[C@H](c2ccccc2)[C@H](c2ccccc2)N2[C@H]1[C@@H](C(=O)NC[C@H](O)c1ccccc1)[C@]1(C(=O)Nc3ccccc31)[C@H]2c1ccc(OCCO)cc1`, for which the z-score is 0.293 in test [1]; 1.3 (inactive) in test [2]; -2.05 (inactive) in [3]; 4.04 (inactive) in test [5]; 3.05 (inactive) in test [6]; 0.0797 (inactive) in test [7]. Further, the values for the z-score in test [8] and in test [9] were 0.0403 (inactive) and -3.16, respectively. For the same compound, the values for the composite z-score in test [4] and in test [10] were 0.0379 (inactive) and -0.0272, respectively.
With `COCCOC(=O)N1C(=O)[C@@]2(c3cc(C#CCNC(N)=O)ccc31)[C@H](C(=O)NC[C@H](O)c1ccccc1)[C@H]1C(=O)O[C@H](c3ccccc3)[C@H](c3ccccc3)N1[C@@H]2c1ccccc1OCCO`, the z-score in test [1] was -0.577; in test [2], 1.39 (inactive); in test [3] it was 0.796 (inactive); in test [5], 2.62 (inactive); in test [6], 1.97 (inactive); in [7] it was 1.01 (inactive). In addition, the z-score in test [8] was 1.1 (inactive); in test [9], 0.952. Moreover, the composite z-score in test [4] was 0.272 (inactive); in [10] it was 0.108.
Turning to `Cc1ccc(C(C)CC(O)C2C=CC3C(=O)N(c4ccccc4)C(=O)C3N2Nc2ccc([N+](=O)[O-])cc2)o1` (stereo not given), the z-score is 0.836 in test [1]; 0.124 (inactive) in test [2]; -0.171 (inactive) in test [3]; 1.14 (inactive) in [5]; 0.315 (inactive) in test [6]; -0.975 (inactive) in test [7]. Also, the results for the z-score in [8] and in [9] were 0.178 (inactive) and 0.263, respectively. Further, the composite z-score in test [4] is -0.071 (inactive); in test [10] it was 0.152.
Regarding `COC(=O)[C@@]1(Cc2ccc(OC)cc2)[C@H]2c3cc(C(=O)N(C)C)n(Cc4cccc5ccccc45)c3C[C@H]2CN1C(=O)c1ccccc1`, the z-score in [1] was -1.75; in test [2], 0.897 (inactive); in [3] it was -2.01 (inactive); in test [5], 2.31 (inactive); in test [6] it was 0.872 (inactive); in [7], -0.353 (inactive). Also, the z-score in test [8] is -0.999 (inactive); in test [9], -2.66. In addition, the composite z-score in [4] was -3.49 (inactive); in test [10], 0.101.
`COC(=O)[C@@]1(Cc2ccc(F)cc2)[C@@H]2[C@@H](CC(=O)[C@H]2CC(=O)C(=O)N(C)C)CN1C(=O)c1ccccc1`: the z-score in test [1] is -2.11; in test [2], 1.52 (inactive); in test [3], -1.4 (inactive); in [5], 0.784 (inactive); in test [6], 0.438 (inactive); in [7], -0.287 (inactive). Further, the z-score in [8] is -0.13 (inactive); in test [9] it was -2.97. In addition, the composite z-score in test [4] was -0.363 (inactive); in [10], 0.0253.
